Some of the results follow. A number with no mark means an inactive call. Cut-off read from the data, not from the text of the source: active = activation above about 33%; inactive = the rest.
Test: NPY-Y2 potentiators or agonists, counter-screen for NPY-Y1 potentiator project, cell-based, fluorescence (AID 1649)
Conditions: HEK293-CNG cells, membrane-potential fluorescence (FLIPR), 1536-well; at 3.6 µM; stronger effect = higher value

Compound	activation
CSC1=NP(=S)(SC)N(C)c2nc3n(c21)CCC3 (configuration not stated)	3.63%
Cc1nn(Cc2ccccc2Cl)c(Cl)c1C(=O)OC(C(=O)NC(N)=O)C(C)C (configuration not stated)	23.6%
